Test [1] is described as follows: A CellTox Green Cytotoxicity Assay to monitor cytotoxicity in HEK293 cells - 40 hour (AID 1224871). Note: nearly all actives have a fitted effect of over 45% in size. Summed up: (§1)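 Read-out: fluorescence of a cell-impermeant cyanine dye staining DNA of dead cells, proportional to cytotoxicity. HEK293, 600 cells/well with reagent, compound (23 nL DMSO) added after 5 h; reads at 0, 8, 16, 24, 32, 40 h.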
Test [2] in a line: qHTS RealTime-Glo MT Cell Viability Assay in HEK293 cells - 16 hour (AID 1224872). Note: top concentration of the series differs between compounds; nearly all actives have a fitted effect of over 50% in size. Summed up: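 Cells + reagent dispensed (600 cells/well, HEK293) → 5 h at 37 C/5% CO2 → 23 nL compound in DMSO pinned → 40 h at 37 C → luminescence read at 0, 8, 16, 24, 32, 40 h.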
In general terms: qHTS replaces the single test concentration by a dilution series.

Test [3] can be described thus: qHTS RealTime-Glo MT Cell Viability Assay in HepG2 cells - 8 hour (AID 1224873). Note: nearly all actives have a fitted effect of over 55% in size. The procedure, abridged: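 HepG2 cells (600/well) mixed with RealTime-Glo MT reagent, settled 5 h at 37 C/5% CO2 before compound addition. Nonlytic NanoLuc luminescence from viable-cell prosubstrate reduction read repeatedly during 40 h treatment at 37 C.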
Test [4] in a line: qHTS RealTime-Glo MT Cell Viability Assay in HEK293 cells - 40 hour (AID 1224874). Note: nearly all actives have a fitted effect of over 50% in size. Conditions: RealTime-Glo luminescence; max response: active compounds read low. The procedure, abridged:
(§2)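 Luminescence readout at each listed time point; HEK293, 600 cells/well, RealTime-Glo MT reagent added with cells; compounds pinned (23 nL in DMSO) after 5 h at 37 C; continuous culture at 37 C.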

Test [5] in a line: A CellTox Green Cytotoxicity Assay to monitor cytotoxicity in HEK293 cells - 24 hour (AID 1224875). Note: series mostly up to about 77 µM; nearly all actives have a fitted effect of over 45% in size. The procedure, abridged: as §1
Test [6] can be described thus: A CellTox Green Cytotoxicity Assay to monitor cytotoxicity in HepG2 cells - 16 hour (AID 1224876). Note: nearly all actives have a fitted effect of over 45% in size. Summed up: (§3)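 HepG2, 600 cells/well premixed w/ CellTox Green; 5 h settle, 37 C/5% CO2; pintool cpd add (DMSO); 37 C, 40 h; fluorescence read at 0, 8, 16, 24, 32, 40 h.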
The nature of test [7]: qHTS RealTime-Glo MT Cell Viability Assay in HepG2 cells - 32 hour (AID 1224877). Note: nearly all actives have a fitted effect of over 55% in size. Note: potency is the fitted concentration of half-maximal effect. Summed up:
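Real-time, nonlytic viability: 600 HepG2 cells/well mixed with NanoLuc enzyme plus prosubstrate; 5 h settle, compound (DMSO) added by pintool; luminescence monitored over 40 h at 37 C.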

Test [8] in a line: A CellTox Green Cytotoxicity Assay to monitor cytotoxicity in HepG2 cells - 24 hour (AID 1224878). Note: nearly all actives have a fitted effect of over 45% in size. The procedure, abridged:
as §3

Test [9] can be described thus: A CellTox Green Cytotoxicity Assay to monitor cytotoxicity in HepG2 cells - 40 hour (AID 1224879). Note: nearly all actives have a fitted effect of over 40% in size. The procedure, abridged:
as §3

A short description of test [10]: qHTS RealTime-Glo MT Cell Viability Assay in HEK293 cells - 0 hour (AID 1224880). The procedure, abridged: as §2

Experimental findings from PubChem BioAssay (Tox21) are described below.

Structures are written as SMILES. Results filed as inconclusive are left out. Values without a mark were called inactive. Active and inactive are the calls of the source. Calls come from the whole dose curve; as a rule, active = well fitted curve in the direction sought with a large enough effect in the repeat runs; inconclusive = weak or mixed curves; inactive = no such curve, though single readings can be large; an effect the other way counts as inactive or inconclusive.
% is set by controls: 0 for no effect and ±100 for the full control effect.

For `CC[N+](C)(CC)CCOC(=O)C1c2ccccc2Oc2ccccc21`, the Potency entry in [1], in [2], in test [7], in test [9] and in [10] was “inactive” each time. The outcome in [3], in test [5], in test [6] and in [8] was inactive. Also, the max response in test [4] is 3.05%.
`CC1(C)[C@@H]2CC[C@@]1(C)[C@H](O)C2`: the Potency result in test [1], in test [2], in test [7], in test [9] and in [10] was “inactive” throughout. Further, the molecule was called inactive in [3], in [5], in test [6] and in test [8]. Further, in test [4], the max response is 2.75%.
As to `CC(C)NNC(=O)c1ccncc1`, the Potency entry in [1], in [2], in test [7], in test [9] and in test [10] was “inactive” throughout. The molecule was called inactive in test [3], in [5], in test [6] and in test [8]. The max response in test [4] was 9.38%.
Consider `C=C[Si](OC(C)=O)(OC(C)=O)OC(C)=O`, for which the Potency result in test [1], in test [2], in test [7], in test [9] and in [10] was “inactive” in each case. Besides, the outcome in [3], in [5], in [6] and in test [8] was inactive. The max response in [4] is 4.65%.
Regarding `O=S(=O)(O)c1cccc2ccccc12`, the Potency entry in test [1], in test [2], in [7], in test [9] and in [10] was “inactive” each time. For the same molecule, the molecule was called inactive in test [3], in test [5], in test [6] and in test [8]. The max response in [4] is 14.6%.
`CCN(C=O)CC`: the Potency result in [1], in test [2], in [7], in test [9] and in test [10] was “inactive” throughout. Further, the molecule was called inactive in [3], in [5], in [6] and in test [8]. Moreover, the max response in [4] was 2.6%.
Regarding `CCCCc1nc(Cl)c(CO)n1Cc1ccc(-c2ccccc2-c2nn[nH]n2)cc1`, the Potency result in test [1], in test [2], in test [7] and in test [9] was “inactive” throughout. For the same molecule, the result in test [3], in test [5], in [6] and in [8] was inactive. The max response in [4] was -16.9%.
As for `CN(C)[C@@H]1C(=O)C(C(=O)NCN2CCCC2)=C(O)[C@@]2(O)C(=O)C3=C(O)c4c(O)cccc4[C@@](C)(O)C3C[C@@H]12` (stereo partly drawn), the Potency result in [1], in test [2], in [7], in test [9] and in [10] was “inactive” each time. Moreover, the outcome in test [3], in test [5], in [6] and in [8] was inactive. The max response in [4] was 7.86%.
On to `CCOc1ccc2nc(S(N)(=O)=O)sc2c1`, for which the Potency entry in test [1], in [2], in test [7], in [9] and in [10] was “inactive” each time. In addition, the call in [3], in [5], in [6] and in [8] was inactive. For the same molecule, the max response in test [4] is 6.72%.
Take `N[C@@H](CCC(=O)O)C(=O)O`: the Potency result in test [1], in test [2], in [7], in [9] and in [10] was “inactive” throughout. In addition, the molecule was called inactive in test [3], in test [5], in test [6] and in test [8]. For the same molecule, in [4], the max response is -0.971%.
Regarding `CC[C@H]1OC(=O)[C@H](C)[C@@H](O[C@H]2C[C@@](C)(OC)[C@@H](O)[C@H](C)O2)[C@H](C)[C@@H](O[C@@H]2O[C@H](C)C[C@H](N(C)C)[C@H]2O)[C@](C)(OC)C[C@@H](C)C(=O)[C@H](C)[C@@H](O)[C@]1(C)O`, the Potency result in test [1], in test [2], in test [7], in [9] and in [10] was “inactive” each time. The molecule was called inactive in test [3], in test [5], in test [6] and in test [8]. In test [4], the max response was -20.3%.
Turning to `O=C(CO)[C@@H](O)[C@H](O)[C@H](O)CO`, the Potency entry in test [1], in test [2], in [7], in test [9] and in [10] was “inactive” each time. Moreover, the result in test [3], in test [5], in [6] and in test [8] was inactive. In addition, in [4], the max response was 1.94%.
For the molecule `CCCCCCC1CCC(=O)O1` (stereo not drawn), the Potency entry in test [1], in [2], in test [7], in test [9] and in [10] was “inactive” in each case. In addition, the molecule was called inactive in test [3], in [5], in [6] and in test [8]. For the same molecule, in test [4], the max response is 4.76%.
Turning to `Clc1cc(Cl)c(Cl)nc1Cl`, the Potency result in test [1], in test [2], in test [7], in [9] and in [10] was “inactive” each time. For the same molecule, the molecule was classed as inactive in [3], in [5], in test [6] and in test [8]. The max response in test [4] is -11.7%.
For `[O-][n+]1cccc(CO)c1`, the Potency entry in test [1], in test [2], in test [7], in [9] and in [10] was “inactive” in each case. Besides, the molecule was called inactive in test [3], in [5], in test [6] and in [8]. Also, in test [4], the max response was 8.89%.
Turning to `Cc1ccc(C(=O)Nc2ccc(S(=O)(=O)O)c3cc(S(=O)(=O)O)cc(S(=O)(=O)O)c23)cc1NC(=O)c1cccc(NC(=O)Nc2cccc(C(=O)Nc3cc(C(=O)Nc4ccc(S(=O)(=O)O)c5cc(S(=O)(=O)O)cc(S(=O)(=O)O)c45)ccc3C)c2)c1`, the Potency result in [1], in [2], in test [7], in test [9] and in test [10] was “inactive” in each case. The result in [3], in [5], in test [6] and in test [8] was inactive. Also, in test [4], the max response is 4.78%.
`CCCCc1ccc2c(n1)[C@@H](c1ccc(OC)cc1C[C@H](C)C(=O)O)[C@H](C(=O)O)[C@H]2c1ccc2c(c1)OCO2`: the Potency entry in [1], in test [2], in test [7], in [9] and in test [10] was “inactive” in each case. Moreover, the outcome in [3], in test [5], in [6] and in test [8] was inactive. The max response in test [4] is 0.185%.
For the molecule `CCN1C=CN(C)C1C` (stereo not drawn), the Potency entry in [1], in test [2], in test [7], in [9] and in [10] was “inactive” each time. The molecule was called inactive in test [3], in [5], in test [6] and in test [8]. Besides, the max response in test [4] is 0.14%.
Turning to `[K+]`, the Potency result in test [1], in [2] and in test [9] was “inactive” in each case. Further, the result in test [3], in [5], in test [6] and in test [8] was inactive. In test [4], the max response was 21.2%. The Potency in test [7] is 49 µM (active).
`CNC(=O)Nc1ccc(Cl)c(Cl)c1`: the Potency entry in test [1], in test [2], in test [7], in [9] and in test [10] was “inactive” throughout. Besides, the call in test [3], in test [5], in test [6] and in [8] was inactive. The max response in test [4] was -26.8%.
In the case of `O=C(O)c1cc(C(=O)O)cc(C(=O)O)c1`, the Potency entry in [1], in test [2], in test [7], in test [9] and in test [10] was “inactive” each time. Besides, the molecule was classed as inactive in [3], in test [5], in [6] and in [8]. For the same molecule, in [4], the max response is 16.8%.
With `Nc1ccn([C@@H]2O[C@H](CO)[C@@H](O)C2O)c(=O)n1` (stereo partly drawn), the Potency entry in test [1], in [2], in [7], in [9] and in test [10] was “inactive” each time. The molecule was classed as inactive in test [3], in test [5], in [6] and in test [8]. Besides, the max response in test [4] was 6.25%.
